Experimental data published in PubChem BioAssay (NCATS).
Inconclusive results are not listed. A call without a number means that no potency is given here. Active and inactive are the calls of the source. Calls come from the whole dose curve; as a rule, active = well fitted inhibition curve with a large enough effect; inconclusive = small, poorly fitted or top-dose-only effect; inactive = flat fitted curve, though single readings scatter.

Each compound was assayed on 3D7 (assay: qHTS profiling for inhibitors of Plasmodium falciparum proliferation (AID 504749; note: nearly all actives have a fitted effect of over 60% in size)). Conditions: P. falciparum in erythrocytes, SYBR Green DNA, 72 h; series mostly up to 28.7 µM.
How it was run: (§1)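 In a 72 h erythrocytic culture (37 C, humidified, 5% CO2) at 2.5% hematocrit and 0.3% starting parasitemia, compounds were tested; SYBR Green I in detergent lysis buffer stained parasite DNA overnight.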
Potency is the fitted concentration of half-maximal effect.

**Q.** `O=C(Oc1cccc2cccnc12)c1ccccc1` was tested. Which Potency did it give?
**A.** inactive

**Q.** For `NC(=O)C1(N2CCCCC2)CCN(CCCC(=O)c2ccc(F)cc2)CC1`, which Potency is on record?
**A.** inactive

**Q.** For `CCOC(=O)C(C#N)=C(c1ccccc1)c1ccccc1`, which Potency is on record?
**A.** inactive

**Q.** `COc1ccc(CN(CCN(C)C)c2ncccn2)cc1` was tested. Which Potency did it give?
**A.** inactive

**Q.** `CCCCC(CC)COC(=O)/C=C/c1ccc(OC)cc1` (configuration not stated) was tested. Which Potency did it give?
**A.** inactive

**Q.** How did the Potency turn out when `CN(C)CCN1C(=O)c2ccccc2N(C)c2ccccc21` was run?
**A.** inactive

**Q.** `COc1ccc2c(c1)c1c3n2CCN(C)C3=NCC1` was tested. Which Potency did it give?
**A.** inactive

**Q.** For `CN1CCN(C2=Nc3cc(F)ccc3Cc3ccccc32)CC1`, which Potency is on record?
**A.** inactive

**Q.** Which Potency does the source give for `Cc1cc(-c2ccccc2)nnc1NCCN1CCOCC1` here?
**A.** inactive

**Q.** For `COc1ccc(CCN(C)CCCN2CCc3cc(OC)c(OC)cc3CC2=O)cc1OC`, which Potency is on record?
**A.** inactive

**Q.** `CC(C)=CCOc1ccc(/C=C/C(=O)c2ccc(OCC=C(C)C)cc2OCC(=O)O)cc1` was tested. Which Potency did it give?
**A.** inactive

**Q.** How did the Potency turn out when `CCOC(=O)Nc1ccc2c(c1)N(C(=O)CCN1CCOCC1)c1ccccc1S2` was run?
**A.** inactive

**Q.** With `CCCCNc1ccc(C(=O)OCCOCCOCCOCCOCCOCCOCCOCCOCCOC)cc1` as the compound, how does the Potency read?
**A.** inactive

**Q.** For `CN1CCC(OC(c2ccccc2)c2ccccc2)CC1`, which Potency is on record?
**A.** inactive

**Q.** Which Potency does the source give for `NC(=O)n1c(O)c(C(=O)c2cccs2)c2cc(Cl)ccc21` here?
**A.** inactive

**Q.** How did the Potency turn out when `C=CCN1CCc2nc(N)sc2CC1` was run?
**A.** inactive

**Q.** For `NS(=O)(=O)Cc1noc2ccccc12`, which Potency is on record?
**A.** inactive

**Q.** `CCCCc1cc2ccccc2c(OCCN(C)C)n1` was tested. Which Potency did it give?
**A.** inactive

**Q.** Which Potency does the source give for `Cl/C(=C\n1cncn1)c1ccc(Cl)cc1Cl` here?
**A.** inactive

**Q.** `CCOCCn1c(N2CCCN(C)CC2)nc2ccccc21` was tested. Which Potency did it give?
**A.** inactive

**Q.** How did the Potency turn out when `CCC(C(=O)OCCOCCN(CC)CC)c1ccccc1` (configuration not stated) was run?
**A.** inactive

**Q.** With `C=C[C@@]1(C)CC(=O)[C@]2(O)[C@@]3(C)[C@@H](O)CCC(C)(C)[C@@H]3[C@H](O)[C@H](OC(C)=O)[C@@]2(C)O1` as the compound, how does the Potency read?
**A.** inactive

**Q.** With `CCN(CC)CCOc1ccccc1C(=O)CCc1ccccc1` as the compound, how does the Potency read?
**A.** inactive

**Q.** With `CC(=O)OCC(=O)[C@H]1CC[C@H]2[C@@H]3CCC4=CC(=O)CC[C@]4(C)[C@H]3CC[C@]12C` as the compound, how does the Potency read?
**A.** inactive

**Q.** How did the Potency turn out when `C#C[C@]1(OC(C)=O)CC[C@H]2[C@@H]3CCC4=C/C(=N/O)CC[C@@H]4[C@H]3CC[C@@]21CC` was run?
**A.** inactive

**Q.** For `CCC(CC)(CC(=O)Nc1cccc(/C=C/c2nc(C3CCC3)cs2)c1)C(=O)O`, which Potency is on record?
**A.** inactive

**Q.** For `NCCNc1cccc2ccccc12`, which Potency is on record?
**A.** inactive

The compounds below were run on 7G8 in the same assay as above. Conditions: P. falciparum in erythrocytes, SYBR Green DNA, 72 h; series mostly up to 28.7 µM.
How it was run: as §1

**Q.** How did the Potency turn out when `CN1CCN(C2=Nc3cc(F)ccc3Cc3ccccc32)CC1` was run?
**A.** 12.6 µM (active)

**Q.** `COc1ccc(C(=O)c2ccccc2)c(O)c1` was tested. Which Potency did it give?
**A.** 10 µM (active)

**Q.** `O=C(CCN1CCN2CCCC2C1)N1c2ccccc2Sc2ccc(Cl)cc21` (configuration not stated) was tested. Which Potency did it give?
**A.** 8.91 µM (active)

**Q.** With `CC1CCc2c(N3CCC(O)CC3)c(F)cc3c(=O)c(C(=O)O)cn1c23` (configuration not stated) as the compound, how does the Potency read?
**A.** 11.2 µM (active)

What follows are compounds tested on AA1029 in the same assay as above. Conditions: P. falciparum in erythrocytes, SYBR Green DNA, 72 h; series mostly up to 28.7 µM.
How it was run: as §1

**Q.** Which Potency does the source give for `O=C(Oc1cccc2cccnc12)c1ccccc1` here?
**A.** inactive

**Q.** For `NC(=O)C1(N2CCCCC2)CCN(CCCC(=O)c2ccc(F)cc2)CC1`, which Potency is on record?
**A.** inactive

**Q.** Which Potency does the source give for `CCOC(=O)C(C#N)=C(c1ccccc1)c1ccccc1` here?
**A.** inactive

**Q.** How did the Potency turn out when `COc1ccc(CN(CCN(C)C)c2ncccn2)cc1` was run?
**A.** inactive

**Q.** For `CCCCC(CC)COC(=O)/C=C/c1ccc(OC)cc1` (configuration not stated), which Potency is on record?
**A.** inactive

**Q.** How did the Potency turn out when `COc1ccc2c(c1)c1c3n2CCN(C)C3=NCC1` was run?
**A.** inactive

**Q.** How did the Potency turn out when `O=C1C(O)=C(O)C(=O)C(O)=C1O` was run?
**A.** inactive

**Q.** `Cc1cc(-c2ccccc2)nnc1NCCN1CCOCC1` was tested. Which Potency did it give?
**A.** inactive

**Q.** For `CC(C)=CCOc1ccc(/C=C/C(=O)c2ccc(OCC=C(C)C)cc2OCC(=O)O)cc1`, which Potency is on record?
**A.** inactive

**Q.** With `COc1ccc(C(=O)c2ccccc2)c(O)c1` as the compound, how does the Potency read?
**A.** inactive

**Q.** For `CCOC(=O)Nc1ccc2c(c1)N(C(=O)CCN1CCOCC1)c1ccccc1S2`, which Potency is on record?
**A.** inactive

**Q.** With `CCCCNc1ccc(C(=O)OCCOCCOCCOCCOCCOCCOCCOCCOCCOC)cc1` as the compound, how does the Potency read?
**A.** inactive

**Q.** With `CN1CCC(OC(c2ccccc2)c2ccccc2)CC1` as the compound, how does the Potency read?
**A.** 2.51 µM (active)

**Q.** `NC(=O)n1c(O)c(C(=O)c2cccs2)c2cc(Cl)ccc21` was tested. Which Potency did it give?
**A.** inactive

**Q.** Which Potency does the source give for `C=CCN1CCc2nc(N)sc2CC1` here?
**A.** inactive

**Q.** How did the Potency turn out when `NS(=O)(=O)Cc1noc2ccccc12` was run?
**A.** inactive

**Q.** How did the Potency turn out when `CCCCc1cc2ccccc2c(OCCN(C)C)n1` was run?
**A.** inactive

**Q.** `COc1ccc(C(Cl)=C(c2ccc(OC)cc2)c2ccc(OC)cc2)cc1` was tested. Which Potency did it give?
**A.** 6.31 µM (active)

**Q.** Which Potency does the source give for `Cl/C(=C\n1cncn1)c1ccc(Cl)cc1Cl` here?
**A.** inactive

**Q.** With `CCN(CC)CCOC(=O)C1(c2ccccc2)CCCC1` as the compound, how does the Potency read?
**A.** 0.01 µM (active)

**Q.** Which Potency does the source give for `C=C[C@@]1(C)CC(=O)[C@]2(O)[C@@]3(C)[C@@H](O)CCC(C)(C)[C@@H]3[C@H](O)[C@H](OC(C)=O)[C@@]2(C)O1` here?
**A.** inactive

**Q.** `CC(=O)OCC(=O)[C@H]1CC[C@H]2[C@@H]3CCC4=CC(=O)CC[C@]4(C)[C@H]3CC[C@]12C` was tested. Which Potency did it give?
**A.** inactive

**Q.** For `C#C[C@]1(OC(C)=O)CC[C@H]2[C@@H]3CCC4=C/C(=N/O)CC[C@@H]4[C@H]3CC[C@@]21CC`, which Potency is on record?
**A.** inactive

**Q.** With `CCC(CC)(CC(=O)Nc1cccc(/C=C/c2nc(C3CCC3)cs2)c1)C(=O)O` as the compound, how does the Potency read?
**A.** inactive

**Q.** How did the Potency turn out when `NCCNc1cccc2ccccc12` was run?
**A.** inactive

Each compound was assayed on AS120 in the same assay as above. Conditions: P. falciparum in erythrocytes, SYBR Green DNA, 72 h; series mostly up to 28.7 µM.
How it was run: as §1

**Q.** `O=C(Oc1cccc2cccnc12)c1ccccc1` was tested. Which Potency did it give?
**A.** inactive

**Q.** With `NC(=O)C1(N2CCCCC2)CCN(CCCC(=O)c2ccc(F)cc2)CC1` as the compound, how does the Potency read?
**A.** inactive

**Q.** With `CCOC(=O)C(C#N)=C(c1ccccc1)c1ccccc1` as the compound, how does the Potency read?
**A.** inactive

**Q.** For `COc1ccc(CN(CCN(C)C)c2ncccn2)cc1`, which Potency is on record?
**A.** inactive

**Q.** With `CCCCC(CC)COC(=O)/C=C/c1ccc(OC)cc1` (configuration not stated) as the compound, how does the Potency read?
**A.** inactive

**Q.** Which Potency does the source give for `COc1ccc2c(c1)c1c3n2CCN(C)C3=NCC1` here?
**A.** inactive

**Q.** Which Potency does the source give for `O=C1C(O)=C(O)C(=O)C(O)=C1O` here?
**A.** inactive

**Q.** Which Potency does the source give for `Cc1cc(-c2ccccc2)nnc1NCCN1CCOCC1` here?
**A.** inactive

**Q.** With `COc1ccc(CCN(C)CCCN2CCc3cc(OC)c(OC)cc3CC2=O)cc1OC` as the compound, how does the Potency read?
**A.** inactive

**Q.** How did the Potency turn out when `CC(C)=CCOc1ccc(/C=C/C(=O)c2ccc(OCC=C(C)C)cc2OCC(=O)O)cc1` was run?
**A.** inactive

**Q.** `COc1ccc(C(=O)c2ccccc2)c(O)c1` was tested. Which Potency did it give?
**A.** inactive

**Q.** `CCOC(=O)Nc1ccc2c(c1)N(C(=O)CCN1CCOCC1)c1ccccc1S2` was tested. Which Potency did it give?
**A.** inactive

**Q.** With `CCCCNc1ccc(C(=O)OCCOCCOCCOCCOCCOCCOCCOCCOCCOC)cc1` as the compound, how does the Potency read?
**A.** inactive

**Q.** For `NC(=O)n1c(O)c(C(=O)c2cccs2)c2cc(Cl)ccc21`, which Potency is on record?
**A.** inactive

**Q.** How did the Potency turn out when `C=CCN1CCc2nc(N)sc2CC1` was run?
**A.** inactive

**Q.** `NS(=O)(=O)Cc1noc2ccccc12` was tested. Which Potency did it give?
**A.** inactive

**Q.** `CCCCc1cc2ccccc2c(OCCN(C)C)n1` was tested. Which Potency did it give?
**A.** inactive

**Q.** For `COc1ccc(C(Cl)=C(c2ccc(OC)cc2)c2ccc(OC)cc2)cc1`, which Potency is on record?
**A.** 3.55 µM (active)

**Q.** Which Potency does the source give for `Cl/C(=C\n1cncn1)c1ccc(Cl)cc1Cl` here?
**A.** inactive

**Q.** Which Potency does the source give for `CCOCCn1c(N2CCCN(C)CC2)nc2ccccc21` here?
**A.** inactive

**Q.** `CCN(CC)CCOC(=O)C1(c2ccccc2)CCCC1` was tested. Which Potency did it give?
**A.** inactive

**Q.** Which Potency does the source give for `CCC(C(=O)OCCOCCN(CC)CC)c1ccccc1` (configuration not stated) here?
**A.** inactive

**Q.** With `C=C[C@@]1(C)CC(=O)[C@]2(O)[C@@]3(C)[C@@H](O)CCC(C)(C)[C@@H]3[C@H](O)[C@H](OC(C)=O)[C@@]2(C)O1` as the compound, how does the Potency read?
**A.** inactive

**Q.** `C#C[C@]1(OC(C)=O)CC[C@H]2[C@@H]3CCC4=C/C(=N/O)CC[C@@H]4[C@H]3CC[C@@]21CC` was tested. Which Potency did it give?
**A.** inactive

**Q.** For `CCC(CC)(CC(=O)Nc1cccc(/C=C/c2nc(C3CCC3)cs2)c1)C(=O)O`, which Potency is on record?
**A.** inactive

**Q.** How did the Potency turn out when `NCCNc1cccc2ccccc12` was run?
**A.** inactive
